Out of some 5,500 compounds screened, about 2,000 (36%) were called active. Not shown: some 18% with an inconclusive outcome. Rule as the data show it: active = normalized growth mostly below about 0.91 (no sharp cut-off); inconclusive = no clear call, values can overlap the other calls; inactive = mostly above about 0.92. The list shows a part of the results.
Assay: chemical genetic growth profiling, strain panel (AID 1159580);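 also: tested at 20 µM; growth read once vehicle control cultures reached saturation at 30 °C; 1 = growth at the plate median or of vehicle wells; lower values mean less growth of the strain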
Conditions: S. cerevisiae deletion strains, growth OD
[1] = locus YDL101C, strain DUN1, stronger effect = lower value
[2] = locus YHR030C, strain SLT2, stronger effect = lower value

Measured: normalized growth

CCCN(CCC)C(=S)NC(=O)c1cccc([N+](=O)[O-])c1
inactive: locus YAR019C, strain CDC15, stronger effect = lower value 0.973 | locus YBL105C, strain PKC1, stronger effect = lower value 0.956 | locus YBR135W, strain CKS1, stronger effect = lower value 0.977 | locus YBR136W, strain MEC1, stronger effect = lower value 0.966 | locus YBR160W, strain CDC28, stronger effect = lower value 0.965 | locus YDL017W, strain CDC7, stronger effect = lower value 0.969 | locus YDL028C, strain MPS1, stronger effect = lower value 0.976 | [1] 0.968 | locus YDL108W, strain KIN28, stronger effect = lower value 0.965 | locus YDL132W, strain cdc53, stronger effect = lower value 0.973 | locus YDL214C, strain PRR2, stronger effect = lower value 0.967 | locus YDR052C, strain DBF4, stronger effect = lower value 0.978 | locus YDR054C, strain cdc34, stronger effect = lower value 0.96 | locus YDR226W, strain ADK1, stronger effect = lower value 0.968 | locus YDR477W, strain SNF1, stronger effect = lower value 0.958 | locus YER123W, strain YCK3, stronger effect = lower value 0.907 | locus YER133W, strain GLC7, stronger effect = lower value 0.965 | locus YFL009W, strain cdc4, stronger effect = lower value 0.961 | locus YFL029C, strain CAK1, stronger effect = lower value 0.962 | locus YFR003C, strain YPI1, stronger effect = lower value 0.977 | locus YFR019W, strain FAB1, stronger effect = lower value 0.958 | locus YFR028C, strain CDC14, stronger effect = lower value 0.963 | locus YGR040W, strain KSS1, stronger effect = lower value 0.924 | locus YGR052W, strain FMP48, stronger effect = lower value 1.02 | locus YGR092W, strain DBF2, stronger effect = lower value 0.915 | [2] 0.94 | locus YHR079C, strain IRE1, stronger effect = lower value 0.978 | locus YHR082C, strain KSP1, stronger effect = lower value 1.02 | locus YHR205W, strain SCH9, stronger effect = lower value 0.976 | locus YIL147C, strain SLN1, stronger effect = lower value 0.97 | locus YJL095W, strain BCK1, stronger effect = lower value 0.982 | locus YJL128C, strain PBS2, stronger effect = lower value 0.952 | locus YJL157C, strain FAR1, stronger effect = lower value 0.928 | locus YJR016C, strain ILV3, stronger effect = lower value 0.968 | locus YJR066W, strain TOR1 (second series), stronger effect = lower value 0.898 | locus YJR066W, strain TOR1, stronger effect = lower value 0.992 | locus YKL048C, strain ELM1, stronger effect = lower value 0.954 | locus YKL067W, strain YNK1, stronger effect = lower value 0.96 | locus YKL101W, strain HSL1, stronger effect = lower value 0.958 | locus YKL193C, strain SDS22, stronger effect = lower value 0.968 | locus YKL203C, strain TOR2, stronger effect = lower value 0.995 | locus YLR113W, strain HOG1, stronger effect = lower value 0.932 | locus YLR133W, strain CKI1, stronger effect = lower value 0.946 | locus YLR403W, strain SFP1, stronger effect = lower value 0.907 | locus YML070W, strain DAK1, stronger effect = lower value 0.942 | locus YMR001C, strain CDC5, stronger effect = lower value 0.973 | locus YMR205C, strain PFK2 (second series), stronger effect = lower value 0.956 | locus YMR277W, strain FCP1, stronger effect = lower value 0.973 | locus YNL006W, strain LST8, stronger effect = lower value 0.977 | locus YNL020C, strain ARK1, stronger effect = lower value 0.946 | locus YNL161W, strain CBK1, stronger effect = lower value 0.959 | locus YNL183C, strain NPR1, stronger effect = lower value 0.977 | locus YNL207W, strain RIO2, stronger effect = lower value 0.971 | locus YNL222W, strain SSU72, stronger effect = lower value 0.965 | locus YNL307C, strain MCK1 (second series), stronger effect = lower value 0.94 | locus YOL078W, strain AVO1, stronger effect = lower value 0.965 | locus YOL136C, strain PFK27, stronger effect = lower value 0.929 | locus YOR061W, strain CKA2, stronger effect = lower value 0.943 | locus YOR119C, strain RIO1, stronger effect = lower value 0.996 | locus YOR231W, strain MKK1, stronger effect = lower value 0.939 | locus YOR329C, strain SCD5, stronger effect = lower value 0.963 | locus YPL031C, strain PHO85, stronger effect = lower value 0.955 | locus YPL153C, strain RAD53, stronger effect = lower value 0.925 | locus YPL204W, strain HRR25, stronger effect = lower value 0.915 | locus YPL209C, strain IPL1, stronger effect = lower value 0.961 | locus YPL256C, strain CLN2, stronger effect = lower value 0.941 | locus YPR025C, strain CCL1, stronger effect = lower value 0.973 | locus YPR106W, strain ISR1, stronger effect = lower value 0.961 | locus YPR111W, strain DBF20, stronger effect = lower value 0.964 | strain NNK1, stronger effect = lower value 0.974 | strain TSCII, stronger effect = lower value 0.962

COc1ccc(-n2c(=S)[nH]c(=O)c3cccnc32)cc1
inactive: locus YAL013W, strain DEP1, stronger effect = lower value 1 | locus YBR229C, strain ROT2, stronger effect = lower value 1.01 | [1] 1.04 | locus YDL134C, strain PPH21, stronger effect = lower value 0.996 | locus YDR150W, strain NUM1, stronger effect = lower value 0.985 | locus YEL061C, strain CIN8, stronger effect = lower value 1 | locus YGR078C, strain PAC10, stronger effect = lower value 1.04 | locus YGR229C, strain SMI1, stronger effect = lower value 0.993 | [2] 1.06 | locus YHR087W, strain rtc3, stronger effect = lower value 0.954 | locus YJL187C, strain SWE1, stronger effect = lower value 0.99 | locus YJR043C, strain POL32, stronger effect = lower value 1.04 | locus YJR075W, strain HOC1, stronger effect = lower value 0.993 | locus YLR039C, strain RIC1, stronger effect = lower value 0.999 | locus YLR058C, strain SHM2 (second series), stronger effect = lower value 0.991 | locus YLR085C, strain ARP6, stronger effect = lower value 1.03 | locus YLR262C, strain YPT6, stronger effect = lower value 0.988 | locus YML094W, strain GIM5, stronger effect = lower value 0.983 | locus YMR219W, strain ESC1, stronger effect = lower value 0.999 | locus YMR263W, strain SAP30, stronger effect = lower value 1.02 | locus YNL153C, strain GIM3, stronger effect = lower value 1.02 | locus YNL298W, strain CLA4 (second series), stronger effect = lower value 1 | locus YNL322C, strain KRE1, stronger effect = lower value 1.01 | locus YNR030W, strain Alg12, stronger effect = lower value 0.994 | locus YPL055C, strain LGE1, stronger effect = lower value 0.973 | locus YPL241C, strain CIN2, stronger effect = lower value 0.991 | locus YPR135W, strain CTF4, stronger effect = lower value 1.05
